These results are taken from PubChem BioAssay (NCI).

The panel holds about 83,000 compounds, 20% with a hit somewhere; the sample as a whole holds those more often.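 Assay: single dose, 48 h. Readout: percent growth (0 = no net growth; negative = cell death). Active: <10.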 Calls of active or inactive are those of the source.

The test system of one assay is MALME-3M melanoma. Briefly: NCI-60 one-dose screen, 48 h (100 = growth as untreated, 0 = no growth, -100 = all killed). The conditions noted are these: 10 µM unless noted.
On to `COc1ccc(C2=Nc3c/c(=C\c4c(O)[nH]c5cc(Cl)ccc45)ccc3=N2)cc1`, for which the growth was 72.6% (inactive). Still for that read-out and setting: the figure for `CCCCCCCCCCCCCCCCCCOc1ccccc1CC(=O)NCC[N+]1(C)CCOCC1` is 58.9% (inactive); for `Cc1ccc(-c2cc(C(=O)N3N=C(c4ccc(N)cc4)CC3c3ccc(Cl)cc3)c3ccccc3n2)cc1` (configuration not stated) it is 67% (inactive). For `O=C(CN1C(=O)/C(=C/c2ccco2)SC1=S)NCCc1c[nH]c2ccc(F)cc12`, the growth was 108% (inactive).

Consider `CCN(CC)CCN(CCN(CC)CC)c1ccccc1`, for which the growth is 110% (inactive). The same measure, in the same setting: under `COc1cc(C(=O)C(=O)c2cc(OC)c(O)c(OC)c2)cc(OC)c1O` stands 103% (inactive); under `O=C(/C=C/c1ccc(Br)cc1)c1ccc(-n2cc(CN3CCN(c4cc5c(cc4F)c(=O)c(C(=O)O)cn5C4CC4)CC3)nn2)cc1`, 102% (inactive).

The test system of the next assay is MDA-MB-231 breast. The assay is described as above. The following applies: 10 µM unless noted.
Regarding `Fc1ccc(COc2ccc(Nc3ncnc4sc5c(c34)CCCC5)cc2)cc1`, the growth was 94.9% (inactive). Still for that read-out and setting: under `COc1cc(C2Cc3ncccc3-c3[nH]c(=O)c4cccnc4c32)cc(OC)c1OC` (configuration not stated) stands 31% (inactive). On the same count and under the same terms, the figure for `O=C(c1ccc(Cl)cc1Cl)N1c2ccccc2Sc2ccccc21` is 68.8% (inactive); for `O=C(N/N=C/c1ccc([N+](=O)[O-])cc1)c1ccc2nc(-c3ccc(Cl)cc3)[nH]c2c1` it is 76.9% (inactive); for `O=C(NCc1ccccc1O)c1cccc2ccccc12` it is 68.9% (inactive). On the same count and under the same terms, the figure for `CC1=C(C(=O)n2c3ccccc3c3ccccc32)C(c2cccc([N+](=O)[O-])c2)C(C(=O)n2c3ccccc3c3ccccc32)=C(C)N1` is 85% (inactive); for `COc1ccc(/C=C/C(=O)c2ccc(NC(=O)CSc3nnc(-c4cc(-c5ccccc5)nc5ccccc45)n3-c3ccccc3)cc2)cc1` it is 87.3% (inactive).

As to `Cn1cc(-c2nc(-c3c[nH]c4ccncc34)cs2)c2cc(Br)ccc21`, the growth is -80.7% (active). The same measure, in the same setting: the figure for `C#Cc1cccc(Oc2ccc(NC(=O)CCl)cc2)c1` is 41.1% [8.25 µM] (inactive). Still for that read-out and setting: under `CC1(C)CC[C@]2(C(=O)N3CCOCC3)CC[C@]3(C)C(=CC[C@@H]4[C@@]5(C)C/C(=C/c6ccncc6)C(=O)C(C)(C)[C@@H]5CC[C@]43C)[C@@H]2C1` stands 33.9% (inactive). Still for that read-out and setting: the figure for `CC(C)c1ccc(NC(=O)Nc2ccc(NC(=O)c3ccccc3N)cc2)cc1` is 50.1% (inactive); for `Cc1cc(C(=O)Nc2cc(Nc3ncccc3-c3ncnc4nc[nH]c34)ccc2F)cc(C(F)(F)F)c1` it is 22.9% (inactive); for `COc1cc2c3c(n(CCCCNCCCn4c5c(c6cc(OC)c(OC)cc6c4=O)C(=O)c4cc6c(cc4-5)OCO6)c(=O)c2cc1OC)-c1cc2c(cc1C3=O)OCO2` it is 90.4% (inactive). For `CNC(=O)c1c(NC(=O)c2ccc(C(C)(C)C)cc2)sc2c(CN(C)C)c(O)ccc12`, the growth is -44.8% (active). As for `CCCCn1sc(=O)n(Cc2ccc(CNC(=O)OCc3ccc4c(Cl)cc(Cl)c(O)c4n3)cc2)c1=O`, the growth is 84.4% (inactive). With `O=C1Nc2ccc(F)cc2/C1=N/c1nnc(Sc2ccccc2)s1`, the growth was 87.1% (inactive). As for `N#Cc1c(N2CCOCC2)nc(=S)[nH]c1-c1ccccc1`, the growth was 73.1% (inactive). On the same count and under the same terms, the figure for `O=C(CSc1nnc2sc(Nc3cccc(Cl)c3)nn12)c1ccc(F)cc1` is 79.7% (inactive); for `C=C(CO)[C@@H]1CC[C@]2(COC3CCCCO3)CC[C@]3(C)[C@H](CC[C@@H]4[C@@]5(C)C=C(C=O)C(=O)C(C)(C)[C@@H]5CC[C@]43C)[C@@H]12` (some centres not stated) it is -58.4% (active). Same read-out and setting: under `COc1ccc(-c2cc(C(=O)N3N=C(c4ccc(N)cc4)CC3c3ccccc3)c3ccccc3n2)cc1` (configuration not stated) stands 62.9% (inactive); under `COc1ccc(-c2cc(-c3cc(OC)c(OC)c(OC)c3)c(C#N)c(=O)n2CCCCCC(=O)NO)cc1`, 75.9% (inactive). Still for that read-out and setting: the figure for `Cn1ccnc1C(=O)/C=C/c1ccc(C(=O)Nc2ccc(F)cc2)cc1` is 18.7% (inactive).

For `C=C1C(=O)O[C@H]2[C@H]1CC/C(COC(=O)NCCCCCCCCNC(=O)OC/C1=C/CC[C@@]3(C)O[C@H]3[C@H]3OC(=O)C(=C)[C@@H]3CC1)=C\CC[C@@]1(C)O[C@@H]21`, the growth is -79.1% (active). On the same count and under the same terms, the figure for `C/C(C=O)=C\c1ccc2c(c1)OCO2` is 121% (inactive); for `COc1cccc(/C=C/C(=O)c2cc3c(N)c(C(=O)Nc4cccc(Cl)c4C)sc3nc2C)c1` it is -26.5% (active); for `COC(=O)/C=C1/SC(=Nc2cccc(Cl)c2)N(CCc2c[nH]c3ccc(O)cc23)C1=O` it is 29.1% (inactive). In the case of `CCC/C(=N\NC(N)=O)C(OC)OC`, the growth is 85.8% (inactive). On the same count and under the same terms, under `COc1ccc2cc(Cn3cc[n+](Cc4ccc5ccccc5c4)c3)ccc2c1` stands 29.8% (inactive). For `Cn1c(=O)c2c(c3ccccc31)OC(N)=C(C#N)C21C(=O)c2ccccc2C1=O`, the growth was 81.6% (inactive). On the same count and under the same terms, the figure for `CN1CCN(c2ccc3c(c2)nc(NNC(=O)c2cnccn2)c2cccn23)CC1` is 34.1% (inactive); for `Cc1cc(C)c(-c2c(O)c(Br)c(-c3c(C)cc(C)c(Br)c3C)c(O)c2Br)c(C)c1Br` it is -42.5% (active).

As for `CCN(CC)S(=O)(=O)c1ccc(S(=O)(=O)N2CCC[C@@H](C(=O)N3CCN(C(=O)OC(C)(C)C)CC3)C2)cc1`, the growth is 77.7% (inactive).

For `O=C1/C=C/[C@@H](O)[C@@H]2C[C@@H](O)C[C@H]2/C=C/CCC[C@H](CCOCc2ccccc2)O1`, the growth was -71.5% (active).

As to `COc1ccc(C2=Nc3c/c(=C\c4c(O)[nH]c5cc(Cl)ccc45)ccc3=N2)cc1`, the growth is 69.2% (inactive).

As to `CCCCCCCCCCCCCCCCCCOc1ccccc1CC(=O)NCC[N+]1(C)CCOCC1`, the growth is 54.1% (inactive). On the same count and under the same terms, the figure for `Cc1ccc(-c2cc(C(=O)N3N=C(c4ccc(N)cc4)CC3c3ccc(Cl)cc3)c3ccccc3n2)cc1` (configuration not stated) is 44.5% (inactive).

As for `O=C(CN1C(=O)/C(=C/c2ccco2)SC1=S)NCCc1c[nH]c2ccc(F)cc12`, the growth was 102% (inactive).

As to `CCN(CC)CCN(CCN(CC)CC)c1ccccc1`, the growth is 89.6% (inactive).

Consider `COc1cc(C(=O)C(=O)c2cc(OC)c(O)c(OC)c2)cc(OC)c1O`, for which the growth is 97.2% (inactive). Same read-out and setting: under `O=C(/C=C/c1ccc(Br)cc1)c1ccc(-n2cc(CN3CCN(c4cc5c(cc4F)c(=O)c(C(=O)O)cn5C4CC4)CC3)nn2)cc1` stands 80.1% (inactive).
